# Records with an inconclusive call do not appear. Entries that show only a call come without a potency. Active and inactive are the calls of the source. Unless noted, the call rests on the fitted dose curve; in most records, active means well fitted curve in the direction sought with a large enough effect in the repeat runs; inconclusive means weak or mixed curves; inactive means no such curve, though single readings can be large; an effect the other way counts as inactive or inconclusive.
# Key:
# [1] = qHTS assay to identify small molecule antagonists of the retinoid acid receptor (RAR) signaling pathway - cell viability counter screen (AID 1159551); further: nearly all actives have a fitted effect of over 35% in size
# Summary of the method: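 C3RL4 RARE-luciferase cells, 1,000/well, incubated overnight, then dosed with compound plus 1 uM retinol (final). After 6 hr at 37 C, viability read by CellTiter-Glo ATP luminescence following 30 min at room temperature.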
# [2] = qHTS assay to identify small molecule antagonists of the retinoic acid receptor (RAR) signaling pathway (AID 1159552; further: nearly all actives have a fitted effect of over 50% in size; further: potency means the concentration at half of the fitted maximal effect)
# Summary of the method: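 Test chemicals and DMSO controls were pin-transferred onto C3RL4 cells a day after seeding; retinol (1 uM final) followed at once. Luminescent reporter output was quantified after 6 hr of co-incubation and 30 min with detection reagent.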
# [3] = qHTS assay to identify small molecule agonists of the RXR signaling pathway - cell viability counter screen (AID 1159529); further: series mostly up to about 77 µM; nearly all actives have a fitted effect of over 50% in size
# Summary of the method: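 Compounds dissolved in DMSO were pinned onto HEK 293T cells carrying a beta-lactamase reporter under RXR-alpha control and incubated 16 hr. Cytotoxicity was then quantified by CellTiter-Glo luminescence.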
# [4] = qHTS assay to identify small molecule agonists of the retinoic acid receptor (RAR) signaling pathway (AID 1159553)
# Summary of the method: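 C3RL4 RARE-luciferase cells were seeded at 1,000/well and grown overnight at 37 C, then exposed to compounds for 6 hr at 37 C, 5% CO2. Luciferase reagent was added and luminescence was read after 30 min at room temperature.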
# [5] = qHTS assay to identify small molecule antagonists of the estrogen related receptor (ERR) signaling pathway - cell viability counter screen (AID 1224818); further: series mostly up to about 46 µM
# Summary of the method: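 ERR cells, 2,000 per well, compound added after 6 h and incubated 17.5 h at 37 C. Viability read by CellTiter-Fluor fluorescence after a further 30 min at 37 C.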
# [6] = qHTS assay to identify small molecule antagonists of the estrogen related receptor signaling pathway with the pleiotropic PPARgamma coactivator (PGC) cell viability counter screen (AID 1224822; further: series mostly up to about 46 µM)
# Summary of the method: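 PGC/ERR cells rested 6 h, then compound-treated 17.5 h at 37 C. CellTiter-Fluor added for 30 min at 37 C, viability measured by fluorescence intensity.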
# [7] = qHTS assay to identify small molecule antagonists of the estrogen related receptor (ERR) signaling pathway (AID 1224819;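 further: luminescence from an ERR-driven luciferase reporter measured with One-Glo reagent; series mostly up to about 46 µM; nearly all actives have a fitted effect of over 50% in size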)
# Summary of the method: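 ERR reporter cell line (NTP) plated at 2,000 cells/well, settled 6 h at 37C/5% CO2, then exposed to LOPAC compounds for 18 h at 37C. One-Glo luciferase luminescence read after 30 min at room temperature.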
# [8] = qHTS assay to identify small molecule agonists of the estrogen related receptor (ERR) signaling pathway (AID 1224820)
# Summary of the method: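 Cells: ERR line from NTP, 2,000/well. Pre-incubation 6 h, 37 C/5% CO2. Compound (DMSO) pin transfer, 18 h 37 C. One-Glo, 30 min RT, luminescence.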
# [9] = system: estrogen-related receptor alpha (ERRalpha) with PGC-1alpha coactivator, human; test: qHTS assay to identify small molecule antagonists of the estrogen related receptor signaling pathway with the pleiotropic PPARgamma coactivator (PGC) (AID 1224821; calls by dose curve;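 further: series mostly up to about 46 µM; lower luminescence signal means antagonism of PGC/ERR signalling; nearly all actives have a fitted effect of over 50% in size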)
# Summary of the method: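 Luminescent read-out (One-Glo, 30 min at room temperature) following 18 h treatment of PGC/ERR cells at 37 C with compounds delivered in DMSO. Cells had settled 6 h at 37 C/5% CO2 before dosing.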
# [10] = qHTS assay to identify small molecule agonists of the estrogen related receptor signaling pathway with the pleiotropic PPARgamma coactivator (PGC) (AID 1224823)
# Summary of the method: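 Steps: plate PGC/ERR cells at 2,000 cells/well; incubate 6 h, 37 C/5% CO2; pin-transfer compounds (DMSO); incubate 18 h, 37 C; add One-Glo; 30 min RT; read luminescence.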
structure (smiles),measurement,setting,value
CCOC(=O)[C@H](CCc1ccccc1)N[C@H]1CCc2ccccc2N(CC(=O)O)C1=O,Potency,[1],inactive
same,Potency,[2],29.8 µM (active)
C=CCCCCCC,Potency,[1],inactive
same,Potency,[2],inactive
Nc1ccc(C(=O)Nc2ccccc2N)cc1,Potency,[1],inactive
same,Potency,[2],inactive
CC1=CCC(C(C)C)C=C1 (centres undefined),Potency,[1],inactive
O=S1(=O)N=C(O)c2ccccc21,Potency,[3],inactive
same,Potency,[4],inactive
CN1CCC(=C2c3ccccc3CCc3sccc32)CC1,Potency,[1],inactive
Cc1ccc(O)c([C@H](CCN(C(C)C)C(C)C)c2ccccc2)c1,Potency,[1],inactive
same,Potency,[2],inactive
same,Potency,[4],inactive
Cc1ccc(C(C)c2ccc(C)c(C)c2)cc1C,Potency,[1],inactive
same,Potency,[2],inactive
same,Potency,[4],inactive
O=C(Nc1ccccc1)OCC(CN1CCCCC1)OC(=O)Nc1ccccc1 (centres undefined),Potency,[3],inactive
same,Potency,[2],inactive
same,Potency,[4],inactive
CC(C)NCC(O)COc1ccc(CC(N)=O)cc1 (centres undefined),Potency,[3],inactive
same,Potency,[4],inactive
same,outcome,[5],inactive
same,outcome,[6],inactive
Cc1ccc2c(ccc3ccccc32)c1,Potency,[1],inactive
same,Potency,[2],inactive
CC(C)c1ccc2c(C(C)C)cc(C(C)C)c(S(=O)(=O)O)c2c1,Potency,[3],inactive
same,Potency,[2],inactive
same,Potency,[4],inactive
CCN(CC)CCOc1ccc2c(c1)C(=O)c1cc(OCCN(CC)CC)ccc1-2,Potency,[1],inactive
same,Potency,[2],inactive
CCOc1ccc2[nH]cc(C(=O)NCc3ccccc3)c(=O)c2n1,Potency,[3],inactive
same,Potency,[2],inactive
same,Potency,[4],inactive
COc1ccccc1OC(=O)Oc1ccccc1OC,Potency,[1],inactive
O=C=NC1CCC(CC2CCC(N=C=O)CC2)CC1 (centres undefined),Potency,[1],inactive
CC(=O)OC/C=C/c1ccccc1,Potency,[1],inactive
C1=Cc2ccccc2C1,Potency,[1],inactive
same,Potency,[2],inactive
same,Potency,[4],inactive
O=c1c2ccccc2nnn1CCl,Potency,[1],inactive
same,Potency,[2],inactive
NCCCN(CCO)CCO,Potency,[3],inactive
same,Potency,[2],inactive
same,Potency,[4],inactive
O=C(O)[C@@H]1[C@H]2C[C@H]3c4[nH]c5ccccc5c4CCN3C[C@@H]2CC[C@@H]1O,Potency,[3],inactive
same,Potency,[4],inactive
CC(C)NCC(O)c1cc(O)cc(O)c1 (centres undefined),Potency,[3],inactive
same,Potency,[2],inactive
same,Potency,[4],inactive
same,outcome,[5],inactive
same,outcome,[7],inactive
same,outcome,[8],inactive
same,outcome,[9],inactive
same,outcome,[6],inactive
same,outcome,[10],inactive
Oc1ccc(Cc2ccccc2)cc1,Potency,[1],inactive
same,Potency,[2],inactive
same,Potency,[4],inactive
CCC(=O)OC(C)(C)C1CC=C(C)CC1 (centres undefined),Potency,[1],inactive
same,Potency,[2],inactive
same,Potency,[4],inactive
CCN(CC)CCNC(C(=O)OCCC(C)C)c1ccccc1 (centres undefined),Potency,[1],inactive
O=c1[nH]cnc2ccccc12,Potency,[3],inactive
same,Potency,[2],inactive
same,Potency,[4],inactive
CN(C(=O)CCCOc1ccc2[nH]c(=O)ccc2c1)C1CCCCC1,Potency,[3],inactive
same,Potency,[4],inactive
same,outcome,[5],inactive
same,outcome,[8],inactive
same,outcome,[9],inactive
same,outcome,[6],inactive
same,outcome,[10],inactive
O=C1CCCCCO1,Potency,[3],inactive
same,Potency,[2],inactive
same,Potency,[4],inactive
COC(=O)C(C)=O,Potency,[1],inactive
CC(=O)N(O)CCCCCNC(=O)CCC(=O)N(O)CCCCCNC(=O)CCC(=O)N(O)CCCCCN,Potency,[3],inactive
same,Potency,[2],inactive
same,Potency,[4],inactive
CC(C)(C)c1cc(CCC(=O)OCC(COC(=O)CCc2cc(C(C)(C)C)c(O)c(C(C)(C)C)c2)(COC(=O)CCc2cc(C(C)(C)C)c(O)c(C(C)(C)C)c2)COC(=O)CCc2cc(C(C)(C)C)c(O)c(C(C)(C)C)c2)cc(C(C)(C)C)c1O,Potency,[3],inactive
same,Potency,[2],inactive
same,Potency,[4],inactive
Oc1ccc(Sc2ccc(O)cc2)cc1,Potency,[1],inactive
same,Potency,[2],inactive
CC(Cc1cccc(C(F)(F)F)c1)NCCOC(=O)c1ccccc1 (centres undefined),Potency,[1],inactive
same,Potency,[2],inactive
same,Potency,[4],inactive
CC(=O)CC(=O)c1ccccc1,Potency,[3],inactive
same,Potency,[2],inactive
same,Potency,[4],inactive
C[Si](C)O[Si](C)(C)O[Si](C)(C)O[Si](C)C,Potency,[3],inactive
same,Potency,[4],inactive
CCCCCCCCN(C)C,Potency,[3],inactive
same,Potency,[2],inactive
same,Potency,[4],inactive
CCCCOC(O)CC (centres undefined),Potency,[1],inactive
same,Potency,[2],inactive
same,Potency,[4],inactive
COCCO,Potency,[1],inactive
same,Potency,[2],inactive
same,Potency,[4],inactive
O=C(Cl)c1ccc([N+](=O)[O-])cc1,Potency,[2],inactive
same,Potency,[4],inactive
O=C(O)Cn1c(C(=O)Nc2nc(-c3ccccc3Cl)cs2)cc2ccccc21,Potency,[1],inactive
same,Potency,[2],inactive
same,Potency,[4],inactive
CN(C)CC/C=C1\c2ccccc2COc2ccccc21,Potency,[2],21.1 µM (active)
same,Potency,[4],inactive
same,outcome,[5],inactive
same,outcome,[6],inactive
COc1ccc([C@@H]2Sc3ccccc3N(CCN(C)C)C(=O)[C@@H]2OC(C)=O)cc1,Potency,[2],inactive
same,Potency,[4],inactive
same,outcome,[5],inactive
same,outcome,[8],inactive
same,outcome,[6],inactive
CC(C)(C)C(=O)OCOP(=O)(COCCn1cnc2c(N)ncnc21)OCOC(=O)C(C)(C)C,Potency,[2],3.76 µM (active)
N#CCc1cccc(C(F)(F)F)c1,Potency,[1],inactive
same,Potency,[2],inactive
same,Potency,[4],inactive
CCCCOC(=O)/C=C\C(=O)OCCCC,Potency,[1],inactive
same,Potency,[4],inactive
O=C(NN1CCCC1)NS(=O)(=O)c1ccc(Cl)cc1,Potency,[1],inactive
same,Potency,[2],inactive
same,Potency,[4],inactive

# From PubChem BioAssay (Tox21)
